The record followed here is PubChem BioAssay AID624483 (NMMLSC, 2012).

About 11,000 (3.1%) of roughly 360,000 compounds were called active. Roughly 2% stayed inconclusive and do not appear here. The full list was thinned out, with actives kept by preference. Values without a mark were called inactive. Cut-off read from the data, not from the text of the source: active = fluorescence intensity above about 16000; inconclusive = no clear call, values can overlap the other calls; inactive = below that.

The nature of this assay: counter-screen for toxin protease inhibitors: compound fluorescence, primary screen, artefact control for toxin protease inhibitor project, biochemical, multiplex microsphere, HTS (AID 624483). As to conditions: compound autofluorescence counterscreen, microsphere flow cytometry; stronger effect = higher value. On the technique in general: Counterscreens check selectivity or assay interference.
As for `O=C(O)C1CCCCC1C(=O)Nc1ccc(Cl)cc1` (configuration not stated), the fluorescence intensity is 25300 (active).

Turning to `COc1ccc(C(=O)NC2(C(F)(F)F)NC(=O)N(CCCc3ccccc3)C2=O)c(OC)c1OC` (configuration not stated), the fluorescence intensity was 8270.

With `CCS(=O)(=O)Nc1ccc(C2=NN(C(C)=O)C(c3cccs3)C2)cc1` (configuration not stated), the fluorescence intensity was 2400.

Take `Cc1cc(=O)oc2cc(OC(C)C(=O)Nc3ccc(N4CCOCC4)cc3)ccc12` (configuration not stated): the fluorescence intensity was 22000 (active).

For the compound `COc1cccc(N2CCN(C3CC(=O)N(c4ccc(Cl)cc4)C3=O)CC2)c1` (configuration not stated), the fluorescence intensity is 2900.

For the compound `Cc1ccc(Cn2c(C)c(C(=O)NCc3ccccc3C(F)(F)F)sc2=O)cc1`, the fluorescence intensity was 5600.

`CCc1ccc(-c2nnn(Cc3nn[nH]n3)n2)cc1`: the fluorescence intensity was 20100 (active).

With `COc1cccc(OCC(=O)NNC(=O)c2cnccn2)c1`, the fluorescence intensity was 2360.

As for `CC(NC(=O)Nc1ccc2c(c1)OCO2)c1ccncc1` (configuration not stated), the fluorescence intensity is 2060.

As for `CC(C(=O)NC1CCCC1)N1CCN(S(=O)(=O)c2ccccc2Cl)CC1` (configuration not stated), the fluorescence intensity is 4750.

For `Cc1nc2c(OCc3ccc(Cl)cc3Cl)cccn2c1N(C)CC1CC1`, the fluorescence intensity is 3540.

As for `CC(=O)c1cccc(-c2cnc3c(NC=O)cc(-c4ccc(N5CCN(C)CC5)cc4)cn23)c1`, the fluorescence intensity is 3240.

In the case of `COc1ccc(Cn2c(=O)oc3ccccc32)cc1`, the fluorescence intensity was 2890.

For `COc1ccccc1NC(=O)CSc1nc2sc(C)c(C)c2c(=O)n1Cc1ccco1`, the fluorescence intensity was 22300 (active).

Regarding `CCOC(=O)C1(CCc2ccccc2)CCN(Cc2ccco2)CC1`, the fluorescence intensity was 2080.

On to `O=C(Nc1ccc(Cl)cn1)c1cnn2cccnc12`, for which the fluorescence intensity was 4840.

For the compound `CC1CCCC(NC(=O)c2cccc(N3CCCC3=O)c2)C1C` (configuration not stated), the fluorescence intensity was 2560.

As to `CCCOc1ccc(/C(O)=C2/C(=O)C(=O)N(CCN(C)C)C2c2ccc(OC)c(OC)c2)cc1` (configuration not stated), the fluorescence intensity is 4510.

For the compound `CCOC(=O)c1c(-c2ccccc2)oc2ccc(OC(=O)N(C)C)cc12`, the fluorescence intensity was 18300 (active).

As for `Cc1nnsc1C(=O)Nc1cccc(Cl)c1C`, the fluorescence intensity is 4480.

In the case of `O=[N+]([O-])c1ccc(CN2CC(N3CCC(c4ccccc4)CC3)CS2(=O)=O)cc1` (configuration not stated), the fluorescence intensity was 4360.

With `Cc1cccc(CN2CCN(C3CN(Cc4cn(Cc5ccccc5F)nn4)S(=O)(=O)C3)CC2)c1` (configuration not stated), the fluorescence intensity is 6290.

In the case of `CCCNC(=O)C1(C)CCN1C(=O)C1(c2ccccc2)CC1` (configuration not stated), the fluorescence intensity is 3570.

As for `CC(C)C(OC(=O)c1cccs1)C(=O)NC1CCCCC1` (configuration not stated), the fluorescence intensity is 9640.

As to `CC(=O)c1cc2c(cc1N)OCO2`, the fluorescence intensity is 22400 (active).

Turning to `Cc1cc(Cl)nc(NC(=O)Nc2cccc(Cl)c2)n1`, the fluorescence intensity was 3440.

For `COC(=O)c1ccc(C2C(Oc3ccccc3C)C(=O)N2CCc2ccc(OC)c(OC)c2)cc1` (configuration not stated), the fluorescence intensity is 2780.

Consider `O=S1(=O)CC(N2CCN(Cc3ccccc3F)CC2)CN1Cc1cn(Cc2cccc(C(F)(F)F)c2)nn1` (configuration not stated), for which the fluorescence intensity was 4150.

As for `O=C(NCc1ccc(F)cc1)C1CCC(CNc2c(N3CCOCC3)c(=O)c2=O)CC1` (configuration not stated), the fluorescence intensity is 4840.

Consider `Cc1ccc(-n2nc(N)c3c(=O)oc(N(C)C)nc32)cc1`, for which the fluorescence intensity is 23400 (active).

With `Cc1nn(-c2ccccc2)c2[nH]c(C(F)(F)F)cc(=O)c12`, the fluorescence intensity was 4600.

Take `O=c1c2ccccc2nc(-c2ccccc2)n1-c1ccccn1`: the fluorescence intensity is 4770.

For the compound `CCC(C)(C)c1ccc(OCC(=O)N(C)C)c(C(C)(C)CC)c1`, the fluorescence intensity is 4730.

As for `O=C(O)CCC(=O)N(Cc1cccs1)Cc1cccs1`, the fluorescence intensity is 9340.

Turning to `Clc1ccc2c(c1)C1=C(C(c3ccncc3)O2)C(c2ccc(Br)cc2)n2ncnc2N1` (configuration not stated), the fluorescence intensity was 16600 (active).

As to `CC1(C(=O)NS(=O)(=O)C2CC2)CCCN(C(=O)CSc2ccccc2)C1` (configuration not stated), the fluorescence intensity is 3670.

For the compound `O=C(COc1ncnc2ccccc12)NC(=O)NCc1ccccc1`, the fluorescence intensity was 16500 (active).

Take `Cc1cccc(NC(=O)C2CCN(S(=O)(=O)c3cccc4cccnc34)CC2)c1`: the fluorescence intensity is 5170.

Consider `CCCCCCCCN1C(=O)[C@H](CC(=O)NCc2cccc3ccccc23)C[C@@]2(C(=O)OC)CCCCC=C12`, for which the fluorescence intensity was 4630.

For the compound `Cc1cccc(OCC(O)Cn2c(N3CCCCC3)nc3c2c(=O)[nH]c(=O)n3C)c1` (configuration not stated), the fluorescence intensity is 4090.

Take `CCOC(=O)C1CCCN(C(=O)c2ccc(N(C)C)cc2)CC1` (configuration not stated): the fluorescence intensity was 2830.

Turning to `CCn1c(CNC(=O)c2ccc(OC)c(OC)c2)nnc1SCC(=O)Nc1ccccc1`, the fluorescence intensity was 11100.

Turning to `COc1cc(/C=C/C(=O)OCC(=O)NCCCc2ccccc2)ccc1O`, the fluorescence intensity was 5380.

For the compound `Cc1cccc(C)c1-n1nnnc1C(CCc1ccccc1)N1CCN(C/C=C/c2ccccc2)CC1` (configuration not stated), the fluorescence intensity is 5940.

Regarding `Cn1c(SCC(=O)Nc2nccs2)nnc1-c1cccnc1`, the fluorescence intensity is 4450.

As for `Cc1cc(=O)oc2c3c(cc(OCC(=O)NCC(O)c4ccccc4)c12)OC(C)(C)CC3` (configuration not stated), the fluorescence intensity is 5100.

Turning to `CCOC(=O)C1=C(CSc2nnnn2C)N(C)C(=O)NC1c1ccccc1` (configuration not stated), the fluorescence intensity was 4330.

Regarding `COc1cc(NC(=O)c2cc(-c3ccc(F)cc3OC(C)C)n[nH]2)cc(OC)c1OC`, the fluorescence intensity is 3570.

Consider `COCCCn1c(SCc2cccc(OC)c2)nc2cc(OC)c(OC)cc2c1=N`, for which the fluorescence intensity was 23400 (active).

For `Cc1ccn(CC(=O)NC2CCCN(Cc3ccccc3F)C2)n1` (configuration not stated), the fluorescence intensity was 3870.

Turning to `NS(=O)(=O)c1ccc(Nc2nc(-c3ccccc3)cs2)cc1`, the fluorescence intensity is 23200 (active).

Regarding `CCN(CC)c1nc(-c2ccccc2)cc(C(F)(F)F)c1C#N`, the fluorescence intensity was 2560.

For `Nc1ncnc2c1ncn2[C@@H]1O[C@H](C(=O)NCC(F)(F)F)[C@@H](O)[C@H]1O`, the fluorescence intensity is 5880.

Consider `OCCN1CCN(c2ncnc3c2ncn3[C@H]2CN(Cc3ccco3)C[C@@H](CO)O2)CC1`, for which the fluorescence intensity was 2940.

On to `C=CCn1c(SCc2c(C)noc2C)nc2sc3c(c2c1=O)CCC(C)C3` (configuration not stated), for which the fluorescence intensity is 2390.

Regarding `O=C(NCCc1ccccc1)c1cccc(NC(=O)c2ccccc2)c1`, the fluorescence intensity is 3070.

On to `COc1ccccc1Cc1c(-c2ccc(Cl)cc2)nc2ccc(Cl)cn12`, for which the fluorescence intensity was 8280.

Turning to `Cc1noc(C)c1COC(=O)Cn1c(C)nc2ccccc21`, the fluorescence intensity was 3460.

Regarding `Clc1ccc(-c2nnc(SCc3nc4ccccc4s3)o2)cc1`, the fluorescence intensity is 2530.

As for `Cc1cccc(-c2cnc(C(O)c3cc(C)cc(C)c3)[nH]2)c1` (configuration not stated), the fluorescence intensity is 3860.

As for `COc1ccc(C2=NOC3(CC(=O)N(c4ccc(Cl)cc4)C3=O)C2)c(OC)c1` (configuration not stated), the fluorescence intensity was 20500 (active).

As to `O=C(NCCN1CCOCC1)c1ccccc1N1C(=O)[C@@H]2Cc3c([nH]c4ccccc34)C(c3cccc(Cl)c3)N2C1=O` (some centres not stated), the fluorescence intensity is 5120.

On to `Cc1cccnc1C(NC(=O)C1CCN(Cc2ccc(Cl)c(Cl)c2)CC1)c1ccc(Cl)cc1` (configuration not stated), for which the fluorescence intensity was 3480.

`CCOc1ccc(NC(=S)N2CCCCCC2)cc1`: the fluorescence intensity was 4120.

Take `CCOC(=O)N1CCC(NC(=O)Cc2cn(C)c3ccccc23)CC1`: the fluorescence intensity is 2810.

With `Nc1nc(CSc2nnnn2-c2ccccc2)nc(Nc2ccccc2)n1`, the fluorescence intensity is 4030.

For `Cc1ccc(-c2noc(CSc3nnc(-c4ccncc4)n3-c3ccc(F)cc3)n2)cc1`, the fluorescence intensity was 21100 (active).

For the compound `COC(=O)c1sc(NC(=O)c2csc3c2CCCC3)nc1C`, the fluorescence intensity is 19100 (active).

Regarding `O=S1(=O)CC(N2CCN(CCO)CC2)CN1C1CCCC1` (configuration not stated), the fluorescence intensity is 5290.

Turning to `COc1ccc(NC(=O)NCCN2CCN(c3ccc(C)cc3)CC2)c(Cl)c1`, the fluorescence intensity is 3770.

`COc1ccc(-c2nnc(-c3ccc4ccccc4c3)o2)cc1`: the fluorescence intensity is 3860.

`COc1ccc(NC(=O)CSc2nc3ccccc3c(=O)n2C)cc1`: the fluorescence intensity was 3680.

Consider `COC(=O)c1ccc2nc(-c3ccc(F)cc3)c(Cc3ccc(C)cc3)n2c1`, for which the fluorescence intensity is 7460.

Take `COC(=O)CCCCC1=CCC2C(=O)C=C(O)C2C1` (configuration not stated): the fluorescence intensity is 6010.

Take `O=C(O)CCn1c(Cc2ccccc2)nc2ccccc21`: the fluorescence intensity is 4070.

As for `NC(=O)CC(NC(=O)Cc1cccc2ccccc12)c1ccc(NCc2cc(F)ccc2F)c([N+](=O)[O-])c1` (configuration not stated), the fluorescence intensity is 4100.

With `CCOC(=O)CSc1nnc(CNC(=O)c2cccs2)n1-c1cc(OC)ccc1OC`, the fluorescence intensity was 9680.

Regarding `CCCc1nc2c([nH]1)C(c1cccnc1)C(C#N)=C(N)O2` (configuration not stated), the fluorescence intensity was 7630.

With `O=C(NC(=S)Nc1ccc(NC(=O)c2cccs2)cc1)c1ccc([N+](=O)[O-])cc1`, the fluorescence intensity was 8970.

Turning to `OC[C@@H]1CN(Cc2cccs2)C[C@H](n2cnc3c(Nc4ccccc4)ncnc32)O1`, the fluorescence intensity was 2850.

For the compound `CC1(C(=O)NS(=O)(=O)c2ccccc2)CCN1C(=O)C1CCCCC1` (configuration not stated), the fluorescence intensity was 3660.

Consider `CC(=O)Nc1cc(-c2ccc(N3CCN(C)CC3)cc2)cn2c(-c3cccc(C(=O)N(C)C)c3)cnc12`, for which the fluorescence intensity is 2910.

On to `CCN(CC)C(=O)CSc1nnc(-c2ccc(S(=O)(=O)NCc3ccccc3Cl)cc2)o1`, for which the fluorescence intensity is 16600 (active).

`Cc1ccc(CN(Cc2cccnc2)C(=S)Nc2cc(Cl)ccc2C)cc1`: the fluorescence intensity is 4690.

Turning to `Cc1ccccc1CCN(CC(=O)NC1CCCCC1)C(=O)c1csnn1`, the fluorescence intensity is 4280.

In the case of `CCOC(=O)C1CCN(Cc2coc3ccc(Cl)cc3c2=O)CC1`, the fluorescence intensity was 20400 (active).

With `COc1ccc(Br)cc1CN(C)C(=O)C1CC(=O)N(C2CCCC2)C1` (configuration not stated), the fluorescence intensity is 3870.

Regarding `O=C(Nc1ccccc1N1CCN(C(=O)c2ccccc2)CC1)c1ccco1`, the fluorescence intensity was 3700.

Turning to `O=C1C2(c3ccccc3)CN(CCCO)CC1(c1ccccc1)CN(CCCO)C2`, the fluorescence intensity was 10600.

For the compound `Cc1cc(C)cc(OCC(=O)Nc2cc(NC(=O)COc3cc(C)cc(C)c3)cc(C(=O)O)c2)c1`, the fluorescence intensity is 3790.

`Cc1[nH]c2ccccc2c1C(=O)CSCC(=O)O`: the fluorescence intensity is 23600 (active).

With `Cc1cc(C(F)(F)F)nc(SCC(=O)Nc2nccs2)n1`, the fluorescence intensity was 4960.
